G9a block: blocks human histone lysine methyltransferase G9a; Q96KQ7; G9a H3K9 monomethylation, AlphaScreen, 2 h; Potency, µM (highest dose often 102 µM), inactives show at the highest dose activity, negative = inhibition, most hits filed as inhibitors; 350,000 compounds, 8.8% hits; AID 504332; also: % is scaled to controls: 0 for no effect and ±100 for the full control effect; nearly all actives have a fitted effect of over 75% in size
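Methyltransferase reactions run at room temperature for 2 h (20 nM enzyme, 500 nM biotin-H3K9 peptide, 20 uM SAM) after a 15 min compound preincubation; product detected by AlphaScreen beads and anti-H3K9me1 antibody.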
HP1b chromo inh: blocks HP1-beta chromodomain binding to methylated histone tails. P83916. AlphaScreen HP1-beta / biotin-H3K9me3 peptide binding. Potency, µM (series often up to 114 µM), without a hit: at the highest dose activity change, negative = inhibition, usual class: inhibitors. 390,000 compounds, 0.56% hits. AID 540317; also: nearly all actives have a fitted effect of over 70% in size
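HP1-beta protein (50 nM final) preincubated 30 min at room temperature with biotinylated H3(1-18)K9me3 peptide (50 nM) in PBS pH 7.4, 0.01% Tween-20, then compound added for 30 min. AlphaScreen streptavidin donor/nickel chelate acceptor beads (10 ug/mL final), 30 min dark, luminescence read.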
PLK1 PBD inh: inhibitors of human PLK1 polo-box domain binding | 360,000 compounds, 2.8% hits | P53350 | Potency, µM, for the others: max response, negative = inhibition, hits mostly inhibitors | Plk1 PBD binding of FITC phosphopeptide, fluorescence polarization | AID 720504; also: series mostly up to about 57 µM; % is scaled to controls: 0 for no effect and ±100 for the full control effect; nearly all actives have a fitted effect of over 65% in size
JMJD2A Tudor: blocks the human JMJD2A Tudor domain; AlphaScreen JMJD2A-Tudor / H3K4me3 peptide binding; Potency, µM (top dose mostly 114 µM), for the others: top-dose activity change, negative = inhibition, usual class: inhibitors; 390,000 compounds, 4.4% hits; AID 504339; also: % is scaled to controls: 0 for no effect and ±100 for the full control effect; nearly all actives have a fitted effect of over 50% in size
Target sequence (O75164 whole entry, looked up, the tested form may be a part): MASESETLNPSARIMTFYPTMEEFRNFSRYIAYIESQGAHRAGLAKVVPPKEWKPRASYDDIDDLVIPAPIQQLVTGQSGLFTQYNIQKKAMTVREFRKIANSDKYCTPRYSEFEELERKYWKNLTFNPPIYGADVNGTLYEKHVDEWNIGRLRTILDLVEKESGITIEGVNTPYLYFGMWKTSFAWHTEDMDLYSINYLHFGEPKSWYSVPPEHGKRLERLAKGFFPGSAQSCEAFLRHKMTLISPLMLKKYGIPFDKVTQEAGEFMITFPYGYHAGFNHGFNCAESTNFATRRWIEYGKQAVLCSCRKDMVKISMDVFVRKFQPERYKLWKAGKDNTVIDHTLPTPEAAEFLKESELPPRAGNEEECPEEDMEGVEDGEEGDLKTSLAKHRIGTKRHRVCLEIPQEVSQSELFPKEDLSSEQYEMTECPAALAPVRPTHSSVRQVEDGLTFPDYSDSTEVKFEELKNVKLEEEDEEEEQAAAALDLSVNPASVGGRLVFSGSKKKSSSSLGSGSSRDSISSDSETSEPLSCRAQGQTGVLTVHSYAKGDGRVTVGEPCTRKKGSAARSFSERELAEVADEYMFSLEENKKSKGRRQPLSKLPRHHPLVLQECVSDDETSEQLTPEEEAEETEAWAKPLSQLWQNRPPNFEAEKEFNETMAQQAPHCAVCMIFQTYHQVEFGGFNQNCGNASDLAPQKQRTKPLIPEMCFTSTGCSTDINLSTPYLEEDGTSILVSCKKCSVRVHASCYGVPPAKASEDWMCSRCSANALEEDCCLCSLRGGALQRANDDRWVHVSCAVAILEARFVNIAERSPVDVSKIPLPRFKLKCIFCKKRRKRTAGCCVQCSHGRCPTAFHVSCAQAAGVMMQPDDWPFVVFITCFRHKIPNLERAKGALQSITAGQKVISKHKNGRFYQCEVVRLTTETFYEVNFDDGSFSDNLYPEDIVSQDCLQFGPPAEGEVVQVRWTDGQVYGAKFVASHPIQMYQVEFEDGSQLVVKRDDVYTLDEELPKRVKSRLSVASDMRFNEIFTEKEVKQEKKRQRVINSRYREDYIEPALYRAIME
BAZ2B block: BAZ2B (human) inhibition. Q9UIF8. AlphaScreen BAZ2B-H3K14Ac peptide displacement. Potency, µM (top dose mostly 114 µM), for inactives: at the top dose activity change, negative = inhibition, usual class: inhibitors. 360,000 compounds, 4.4% hits; also: % is scaled to controls: 0 for no effect and ±100 for the full control effect; nearly all actives have a fitted effect of over 60% in size
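Protein-peptide AlphaScreen: BAZ2B 50 nM, b-H3K14Ac 50 nM, 1x PBS pH 7.4 + 0.01% Tween-20. Preincubation 30 min RT; cpd 30 min RT (top 110 uM); beads 20 min RT, light-protected.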
Sfp inh: inhibitors of Bacillus subtilis Sfp phosphopantetheinyl transferase; Q9F4F7; Biochemical Sfp PPTase activity, qHTS; Potency, µM, for the others: largest response in the series, negative = inhibition, usual class: inhibitors; 310,000 compounds, 3.5% hits;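 also: the enzyme is Sfp with the accession as filed and its product quenches rhodamine fluorescence; 0% = enzyme reaction without inhibitor and -100% = no enzyme wells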
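Fluorescence-quenching assay with 15 nM Sfp, 5 uM rhodamine-CoA and 12.5 uM BHQ-2-labelled ybbR peptide in pH 7.6 Hepes/MgCl2 buffer. Enzyme was pre-incubated with compound for 15 min at room temperature. Rate was taken from the 30-min fluorescence change (525/598 nm).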
* hit, by the source's call; ? = inconclusive; / = not tested or not shown; [ ] = dose if it differs, or a comment. Sampled rows, rich in hits. Any-hit rate of the full collection: about 12%. Calls follow the shape of the dose curve; as a rule, active = well fitted curve in the direction sought with a large enough effect; inconclusive = small, poorly fitted or top-dose-only effect, or another doubt; inactive = no such curve, though single readings can be large; an effect the other way counts as inactive or inconclusive. Potency is read from the fitted curve at half-maximal effect.

SMILES | G9a block | HP1b chromo inh | PLK1 PBD inh | JMJD2A Tudor | BAZ2B block | Sfp inh
Cc1ccc(-c2cc(C(F)F)nc(N3CCOCC3)n2)cc1 | 162%[59 µM] | / | -9% | 234% | 101% | -30%
O=S(=O)(c1ccsc1)N1CCN(c2nc(-c3cccs3)nc3ccccc23)CC1 | / | / | / | -14% | / | /
COc1cc(C(c2nnnn2C(C)(C)C)N2CCN(c3nc4ccccc4s3)CC2)ccc1O (stereo not given) | 2.2µM* | ? | -24% | ? | ? | 25µM*
CCOC(=O)c1c(NC(=O)CC)sc(C(C)=O)c1C | 25µM* | -16% | 11µM* | 17% | ? | 40µM*
CC(C)C[C@@H](CC(=O)N[C@@H](CCCN)CC(=O)N[C@@H]1CCCC[C@H]1C(=O)N[C@H](CC(=O)N[C@@H](CCC(=O)O)CC(=O)O)Cc1c[nH]c2ccccc12)NC(=O)[C@@H]1CCCC[C@H]1N | / | / | / | / | / | 5%
NS(=O)(=O)c1ccc(NC(=S)N2CCN(Cc3ccc(Cl)c(Cl)c3)CC2)cc1 | ? | 17% | -12% | ? | -38% | 21%
CN(Cc1ccccc1)Cc1c(F)cccc1F | 11µM* | ? | -5% | 7.1µM* | 56µM* | -27%
O=C(NC1CCCCCCC1)c1ccco1 | -13%[12.7 µM] | 31% | -2% | -1% | -5% | 11%
Cc1ccc(S(=O)(=O)N2CCN(C(=O)CCN3C(=O)c4ccccc4C3=O)CC2)cc1C | 79µM* | 10% | -5% | -6% | -8% | -1%
c1ccc(Nc2cccc(Nc3ccccc3)n2)cc1 | 7.9µM* | ? | -23% | 56µM* | 45µM* | -4%
COc1ccc(N2CCN(C(c3ccccc3)c3nnnn3Cc3ccc(F)cc3)CC2)cc1 (stereo not given) | 22µM* | -22% | -7% | ? | -50% | 13%
COc1cc(CNCc2cc(OC)c(OC)c(OC)c2)cc(OC)c1 | / | ? | 0% | 20µM* | ? | -21%
C/C(=N\Nc1nccnc1Cl)c1ccc(F)cc1 | -5%[0.501 µM] | 11% | 1% | 7% | -19% | 22µM*
Cc1oc(-c2ccc(Cl)cc2)cc1C(=O)NC1CCN(Cc2ccccc2)CC1 | -30% | 0% | -3% | -18% | -13% | -5%
CC(C)c1ccc(CCNC(=O)CSC(=S)N2CCCC2)cc1 | 16µM* | 38% | 27µM* | 12% | 16% | /
CCCCOc1ccc(C(=O)N(Cc2nc(-c3ccc(Cl)cc3)no2)C(C)C)cc1 | 27%[59 µM] | 33% | / | -11% | 22% | /
CN1CCN(C(c2ccccn2)c2cc(Cl)c3cccnc3c2O)CC1 (stereo not given) | ? | 11µM* | 9.5µM* | 18µM* | 11µM* | 32µM*
CC1CCN(C(=O)CN(CCc2ccccc2)S(C)(=O)=O)CC1 | 7% | 29% | -5% | -7% | 6% | 7%
COc1ccc(CCNC2CC(C)N(C)CC2C)cc1OC (stereo not given) | 45µM* | 35% | -4% | -3% | 4% | 11%
Cn1ncc(C#N)c1NC(=O)C1CC(c2ccccc2Cl)=NO1 (stereo not given) | / | 0% | 30µM* | ? | -17% | 7%
Cc1c(Cl)cccc1-n1c(SCC(=O)NCc2ccccc2)nc2n[nH]c(C)c2c1=N | 4%[59 µM] | 32% | / | -7% | 1% | /
S=c1nc(-c2ccc(Br)cc2)[nH]c2ccccc12 | / | 22% | 12µM* | -10%[11.4 µM] | 3% | -1%
COc1ccc(-c2cc(C3CCN(c4ccc(C(C)=O)cc4[N+](=O)[O-])CC3)[nH]n2)cc1 | 24%[0.0925 µM] | -15% | -6% | ? | ? | -8%
COc1c[nH]n(C2CCCCC2)c(=O)c1=O | 22µM* | 7% | -4% | 20µM* | ? | -4%
CC(C)(C)OC(=O)Cc1nnc(C(C(=O)OCc2ccccc2)c2ccccc2)s1 (stereo not given) | / | / | / | -8% | / | /
SMILES | G9a block | HP1b chromo inh | PLK1 PBD inh | JMJD2A Tudor | BAZ2B block | Sfp inh
Cc1ccc(OCC(=O)N/N=C/C=C/c2ccco2)cc1C | 40µM* | -19% | -7% | -34% | ? | 45µM*
CN(C(=O)COC(=O)c1ccccc1Nc1ccccc1)c1c(N)n(Cc2ccccc2)c(=O)[nH]c1=O | 14µM* | 15% | 7% | -20% | -26% | /
CCCCn1c(-c2sccc2C)n[nH]c1=S | 7.9µM* | ? | -16% | 4.5µM* | -18% | -25%
CCN(CC)c1ccc(C=Nc2ccccc2)c(O)c1 | ? | ? | -10% | -35% | -38% | -29%
Cc1ccsc1CN(C)CC(=O)NCC(=O)Nc1ccc(F)cc1 | -14%[12.7 µM] | 10% | 3% | -5% | 10% | /
COc1cccc(CNC(=O)c2[nH]c3cc(C)ccc3c2Sc2ccccc2)c1 | ? | 4% | / | ? | -32% | /
CCSc1ncnc2sc3c(c12)CCC3 | 64% | 111% | -1% | 66% | 61% | 6%
OC(COc1ccccc1)CSc1ncn[nH]1 (stereo not given) | 13%[12.7 µM] | 26% | -2% | -9% | 7% | 6%
CCOC(=O)c1ccc(S(=O)(=O)NNC(=O)c2cccc(N(C)C)c2)cc1 | 11µM* | 10% | -12% | -19% | / | 13%
CC(=O)NNc1nc(-c2ccc(C)cc2)cs1 | 32µM* | 16% | -12% | -11%[11.4 µM] | -19% | 40µM*
Cc1nn(Cc2ccccc2)c2c1C(c1cccc(Cl)c1)C(C#N)=C(N)O2 (stereo not given) | 50µM* | -21% | 27µM* | ? | ? | 10%
CCN(C(=O)CCS(=O)(=O)c1cc2[nH]c(=O)c(=O)[nH]c2cc1C)c1ccccc1 | -28%[59 µM] | 31% | / | -3% | -14% | /
COc1cnc(-c2ccccn2)nc1Oc1ccc(Cl)c2ccccc12 | 24% | 19% | 1% | -35% | -37% | -6%
Cc1ccc(C(=O)COC(=O)c2ccncc2)cc1[N+](=O)[O-] | 14%[59 µM] | 30% | 3% | -8% | -5% | 13%
Cc1ccc(NC(=O)c2cc(S(=O)(=O)N(C)C3CCCCC3)ccc2F)cc1C | 11%[59 µM] | 36% | / | -5% | 9% | /
CC(=O)N1c2ccccc2NC2=C(C(=O)CC(C)(C)C2)C1c1cccn1C (stereo not given) | 16%[59 µM] | 23% | -3% | -13% | -23% | 12%
COn1c2c(c3c4nonc4ccc31)CCCC2 | 10µM* | 103% | ? | 34% | 14% | -27%
O=S(=O)(Cc1ccccc1)N1CCN(c2nc(-c3cccs3)nc3ccccc23)CC1 | / | 44% | / | -14% | / | /
COCc1cccc(-c2csc(C(C)(NC(C)=O)c3ccc(OC)cc3)n2)c1 (stereo not given) | / | / | -10% | / | / | /
CC(=O)C[C@H](O)CC(=O)[C@@H]1OC(=O)CCCCCc2ccccc21 | / | 58% | -3% | -14% | / | /
O=C1c2ccccc2NC(c2ccc(F)cc2)N1Cc1ccco1 (stereo not given) | -25% | 53% | -15% | -16% | ? | 0%
